The text below walks through data of ChEMBL document CHEMBL3988442, “University of Dundee, Small-Polar-MMV Screening Library” (2021).

Assay [1] deals with T1, Aspartate--tRNA(Asp/Asn) ligase (Mycobacterium tuberculosis (strain ATCC 25618 / H37Rv)) (UniProt P9WFW3).
T1 sequence (whole entry): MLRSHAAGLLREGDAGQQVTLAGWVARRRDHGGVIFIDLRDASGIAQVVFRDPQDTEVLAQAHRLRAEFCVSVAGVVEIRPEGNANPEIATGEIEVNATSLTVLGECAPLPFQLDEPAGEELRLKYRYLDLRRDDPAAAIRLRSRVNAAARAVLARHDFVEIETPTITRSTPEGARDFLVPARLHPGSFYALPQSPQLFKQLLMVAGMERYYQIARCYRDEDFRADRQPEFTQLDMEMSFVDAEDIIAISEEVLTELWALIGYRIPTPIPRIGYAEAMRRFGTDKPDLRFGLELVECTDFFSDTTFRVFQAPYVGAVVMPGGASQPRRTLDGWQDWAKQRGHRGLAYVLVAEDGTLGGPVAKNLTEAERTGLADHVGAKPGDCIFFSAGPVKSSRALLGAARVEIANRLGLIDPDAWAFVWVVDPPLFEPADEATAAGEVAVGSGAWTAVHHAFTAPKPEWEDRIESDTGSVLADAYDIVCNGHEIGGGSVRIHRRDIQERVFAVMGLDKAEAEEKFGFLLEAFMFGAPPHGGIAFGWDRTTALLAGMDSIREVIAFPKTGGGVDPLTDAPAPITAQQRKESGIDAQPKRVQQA
The assay can be described thus: Assay for Asp RNA synthetase-1 from Mycobacterium tuberculosis. Further details: scale not given: direction of the effect not stated beside the values. The note with it: 30 µM. In kind it is functional.

The target in assay [2] is Shiga toxin 2 (Escherichia coli O157:H7) (UniProt P09385+P09386). The assay can be described thus: E. coli 0.157:H7 Shiga Toxin SOP - stx2 screening assay. The assay is classed as functional. Further details: scale not given: direction of the effect not stated beside the values. The note with it: 30 µM.

With `Cc1ccc(CN2CCc3c(C(=O)N(C)C)nn(C)c3C2)s1`, the Percent Effect in assay [1] was 1.82%; in assay [2], 3.56%.
As to `CCc1cnc(N2C[C@H]3C[C@H](C(=O)N(C)C)[C@@H](C2)O3)nc1`, the Percent Effect in assay [1] was -1.86%; in assay [2], -0.162%.
As to `Cc1cc2c(=O)n3c(nc2s1)CCN(C(=O)c1scnc1C)CC3`, the results for the Percent Effect in assay [1] and in assay [2] were -1.56% and 0.428%, respectively.
The like results for `COCC(=O)N1CCC(c2nc3ccc(N4CCCC4)cn3n2)CC1` were, in that order, -0.957% and -26.9%.
The like results for `O=C(c1ccco1)N1C[C@H]2CCCN(CC3CCOCC3)[C@H]2C1` were, in that order, 11.5% and 2.22%.
The like results for `CCOCCOC(C)C(=O)NCc1cn2cc(Br)ccc2n1` (centres undefined) were, in that order, 1.62% and -14.8%.
As to `CCO[C@@H]1CO[C@@]2(CCCN(S(=O)(=O)c3cccnc3)C2)C1`, the Percent Effect in assay [1] was 9.04%; in assay [2] it was -20%.
The like results for `CSCCCNC(=O)Nc1cccc(-c2nccn2C)c1` were, in that order, -3.93% and -93.1%.
Consider `CNC(=O)C1(c2cnccn2)CCCN1C(=O)c1ccn(C)n1` (centres undefined), for which the values for the Percent Effect in assay [1] and in assay [2] were -7.79% and -1.47%, respectively.
Consider `CCOCC(O)CN1CCN(C(=O)c2ccccc2Cl)CC1` (centres undefined), for which the Percent Effect was -4.21% in assay [1] and 24.8% in assay [2].
As to `COCCC(=O)N1CCC(c2noc3nc(C)cc(C(F)(F)F)c23)CC1`, the Percent Effect in assay [1] was 1.68%; in assay [2] it was 8.3%.
With `Cc1ccc(CNC(=O)N2CCCCC2CCNS(C)(=O)=O)cc1` (centres undefined), the Percent Effect in assay [1] worked out at 1.04%; in assay [2], 6.21%.
With `CCc1nc(C)c(C(=O)NCCN2CCN(C(C)=O)CC2)s1`, the figures for the Percent Effect in assay [1] and in assay [2] were 0.0694% and -21.7%, respectively.
The like results for `O=C(c1cccn1Cc1cccs1)N1CCCC1Cn1cccn1` (centres undefined) were, in that order, -0.702% and 14.5%.
The like results for `CC(=O)N1CCC(C(=O)NCCN2CCC(C)CC2)CC1` were, in that order, 0.167% and 0.682%.
Turning to `Cc1ncc2c(n1)CN(Cc1nnc(Cc3ccccc3)o1)CC2`, the Percent Effect was 0.379% in assay [1] and -26.9% in assay [2].
The like results for `Cc1ccc(N2CCCC(NCc3cccc4c3OCCO4)C2)nn1` (centres undefined) were, in that order, 4.13% and 19%.
The like results for `COCC1CN(Cc2ccsc2)Cc2nn(C)cc21` (centres undefined) were, in that order, 15.7% and -13.1%.
Turning to `CN(C)[C@@H]1CN(Cc2ccoc2)C[C@@H]2CCCO[C@@H]21`, the Percent Effect in assay [1] was -2.7%; in assay [2], 2.87%.
As to `Cn1ccc(CN2CCC(CCc3ccc(O)cc3)CC2)cc1=O`, the values for the Percent Effect in assay [1] and in assay [2] were -1.67% and -46.5%, respectively.
For the compound `Cc1ncsc1CCC(=O)NCc1cc2n(n1)CCN(C(=O)N(C)C)C2`, the Percent Effect in assay [1] was -4.32%; in assay [2], -29.5%.
For `COc1cccc(C(=O)N2CCCC(C(=O)CCc3ccccc3)C2)c1` (centres undefined), the Percent Effect in assay [1] is 4.2%; in assay [2] it was -7.01%.
The like results for `Cc1cc(NC(=O)NCC(C)N2CCc3ccccc32)no1` (centres undefined) were, in that order, 2.59% and -1.83%.
In the case of `CCN(CC)c1ccc(NS(=O)(=O)c2cnn(C)c2)cn1`, the Percent Effect is 2.14% in assay [1] and -30.7% in assay [2].
As for `O=C(Cc1ccsc1)N1CCn2cc(CN3CCCC3)nc2C1`, the Percent Effect was -0.684% in assay [1] and -12% in assay [2].
Take `Cc1cc(C)n(CC(=O)N2CCC(NS(=O)(=O)c3ccccc3)CC2)n1`: the Percent Effect is 0.878% in assay [1] and 31.2% in assay [2].
The like results for `O=C(CC1CC1)NCc1cn2c(n1)CN(CC1CC1)CC2` were, in that order, 4.87% and -4.42%.
Regarding `COCC1c2c(cnn2C)CCN1Cc1ccoc1` (centres undefined), the Percent Effect was 2.94% in assay [1] and -3.41% in assay [2].
Take `Cc1nc(N(C)C)nc2c1COCC21CCN(C(=O)NC(C)C)C1` (centres undefined): the Percent Effect in assay [1] is 2.63%; in assay [2] it was -1.42%.
`CC(C)(C)C(=O)Cn1nc(-c2ccccc2F)ccc1=O`: the Percent Effect was -2.79% in assay [1] and -9.41% in assay [2].
The like results for `CCc1noc(C2CCN(C(=O)CCn3nc(C)cc3C)CC2)n1` were, in that order, 8.14% and -32.8%.
For the compound `Cc1occc1C(=O)N1CCOCC2(CCN(Cc3nccs3)C2)C1` (centres undefined), the values for the Percent Effect in assay [1] and in assay [2] were -0.802% and -26.4%, respectively.
The like results for `Cc1nccn1-c1cccc(C2CCCN2S(=O)(=O)N(C)C)n1` (centres undefined) were, in that order, 1.37% and -8.96%.
Regarding `CCc1nc(C)c(C(=O)NCCNc2cnccn2)s1`, the Percent Effect came out at 4.33% in assay [1] and 8.72% in assay [2].
Consider `Cc1noc(C2CCN(Cc3cc(=O)n(C)c(=O)n3C)CC2)n1`, for which the Percent Effect in assay [1] was -4.37%; in assay [2], -1.09%.
Consider `CN(C)CC(=O)N1Cc2nc(C(=O)NCc3ccncc3)oc2C1`, for which the figures for the Percent Effect in assay [1] and in assay [2] were 4.86% and -45%, respectively.
Consider `CCCc1cc(CNC(=O)C2CCOc3ccccc3C2)on1` (centres undefined), for which the values for the Percent Effect in assay [1] and in assay [2] were 2.59% and 17.5%, respectively.
On to `Cc1cc(C)cc(-c2ccc(CC3(C(=O)O)CCOCC3)cc2)c1`, for which the results for the Percent Effect in assay [1] and in assay [2] were 4.9% and -4.63%, respectively.
The like results for `Cc1ccc(CN2CCCC3(CCN(S(C)(=O)=O)C3)C2)o1` (centres undefined) were, in that order, 5.01% and 3.27%.
The like results for `COc1cc(CN(C)C(=O)Nc2cc(C)on2)ccc1SC` were, in that order, 2.27% and -8.55%.
As for `Cc1cc(C)cc(NC(=O)CN2CCCC(n3cncn3)C2)c1` (centres undefined), the figures for the Percent Effect in assay [1] and in assay [2] were -0.903% and 12.2%, respectively.
The like results for `Cc1cnn(CC2CCCCN2CCC(=O)Nc2cc(C)on2)c1` (centres undefined) were, in that order, 1.03% and 5.5%.
As to `O=C(NCCNc1cnccn1)N1CCCC1`, the Percent Effect in assay [1] is -2.84%; in assay [2] it was 2.11%.
The like results for `O=C1CC(c2cccnc2)c2c(c(C(=O)O)cn2-c2ccccc2)N1` (centres undefined) were, in that order, 4.82% and -6.55%.
The like results for `O=C(c1cccc(S(=O)(=O)NCCCc2ccco2)c1)N1CCOCC1` were, in that order, 6.79% and -0.897%.
The like results for `CC(=O)N(Cc1ncc(C)o1)C1CCN(Cc2ccncc2Cl)C1` (centres undefined) were, in that order, 2.91% and 16%.
`O=C1CCC(C(=O)NCc2nn(-c3ccccc3)c3c2CCC3)CN1` (centres undefined): the figures for the Percent Effect in assay [1] and in assay [2] were -2.23% and -54.3%, respectively.
Take `Cn1nc(COc2cccnc2)c2c1CCN(c1cnccn1)C2`: the Percent Effect was found to be 10.9% in assay [1] and 7.98% in assay [2].
The like results for `COc1ccccc1CC(=O)N1CCC(NCc2c[nH]nc2C)CC1` were, in that order, 4.54% and 17.4%.
As for `O=C(NCC1CC1)C1CCC2(CCN(C(=O)c3ccccn3)CC2)O1` (centres undefined), the Percent Effect in assay [1] is -1.39%; in assay [2], 1.47%.
The like results for `O=C(C1CCOC1)N1C[C@H]2CN(Cc3nccs3)C[C@H]2C1` (some centres undefined) were, in that order, -1.88% and 1.98%.
The like results for `CCc1cc(C(F)(F)F)c2c(C)nn(CC(=O)O)c2n1` were, in that order, -5.37% and 14.6%.
